GLP1R inv ag: inverse agonists of human GLP-1 receptor; P43220; HEK293 GLP-1R CRE-luciferase, luminescence, 24 h; GLP-1R form is constitutively active; Potency, µM (doses to about 38.3 µM), for the others: at the top dose activity change, negative = inhibition, actives largely listed as inhibitors; 410,000 tested, 1.6% active; AID 624417; note: % is set by controls: 0 for no effect and ±100 for the full control effect; nearly all actives have a fitted effect of over 55% in size
Target sequence (P43220 whole entry, looked up): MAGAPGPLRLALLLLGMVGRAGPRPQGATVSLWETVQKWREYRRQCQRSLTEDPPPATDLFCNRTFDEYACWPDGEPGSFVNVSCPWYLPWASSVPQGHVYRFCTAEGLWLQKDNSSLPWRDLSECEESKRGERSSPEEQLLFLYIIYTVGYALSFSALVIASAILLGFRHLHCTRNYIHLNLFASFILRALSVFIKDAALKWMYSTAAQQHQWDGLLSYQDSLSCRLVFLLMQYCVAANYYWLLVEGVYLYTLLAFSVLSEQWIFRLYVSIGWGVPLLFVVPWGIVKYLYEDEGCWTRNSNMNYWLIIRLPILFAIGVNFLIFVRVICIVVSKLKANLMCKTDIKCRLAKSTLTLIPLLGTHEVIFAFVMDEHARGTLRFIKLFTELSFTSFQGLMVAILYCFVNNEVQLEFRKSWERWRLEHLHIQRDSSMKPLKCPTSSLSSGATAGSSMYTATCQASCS
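qHTS in 1536-well format: reporter HEK293 cells expressing constitutive GLP-1R activity in DMEM + 10% Nu serum, 24 hr with compounds at 37 deg C, luminescence read after 12 min with detection reagent.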
GLP-1R agonist: agonists of human GLP-1 receptor. Potency, µM (doses to about 45.6 µM), for inactives: at the top dose activation, actives largely listed as activators. 380,000 tested, 0.007% active. P43220. HEK293 GLP-1R CRE-luciferase, luminescence, 4-6 h; cells express a hypersensitive GLP-1R form. AID 624172; note: % of control where 0% means no effect
BRCA1 expr up: BRCA1 expression activation; MCF7-BRCA1-FFLuc reporter, luminescence, 48 h; response scale: scaled: vehicle 0%, 10 µM genistein 100%; Potency, µM (top dose mostly 46.1 µM), for the others: at the top dose activation, hits mostly activators; 380,000 tested, 1.1% active; note: nearly all actives have a fitted effect of over 80% in size
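Cells: MCF7-BRCA1-FFLuc, 2000/well. Exposure: 48 h, 37 °C, 5% CO2. Read: luminescence, 15 min post-substrate. Controls: genistein 10 microM (maximal activation), DMSO (neutral).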
Mito fusion yeast: inhibitors of mitochondrial division or activators of mitochondrial fusion; Potency, µM (top dose mostly 46.1 µM), for the others: at the top dose growth rescue (activation), hits mostly activators; 320,000 tested, 0.23% active; S. cerevisiae fusion-defective mutant growth rescue, CellTiterGlo 48 h; AID 485298; note: % of control where 0% means no effect; nearly all actives have a fitted effect of over 45% in size
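Read-out: ATP-based luminescence (CellTiterGlo, 10 min ambient) reporting growth of fusion-defective ts yeast after 48 hours at 37C on glycerol/ethanol YPEG medium in the presence of compound.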
HEK293 tox: cytotoxic in the GLP-1 receptor inverse agonist counter-screen. HEK293 cAMP-luciferase reporter cells, luminescence, 24 h. Potency, µM (top dose mostly 38.3 µM), for the others: top-dose activity change, negative = inhibition, most hits filed as inhibitors. 410,000 tested, 0.13% active;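 note: loss of luciferase light is scored as toxicity; % is set by controls: 0 for no effect and ±100 for the full control effect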
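Compound-treated cells are incubated 24 hr at 37 deg C under 5% CO2 after a 12 hour attachment period, then luciferase detection reagent is added and luminescence is measured following 12 min at room temperature; lowered signal indicates toxicity.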
* = called active by the depositor; ? = inconclusive; / = not tested or not shown; ! = not confirmed by another sample; [ ] = dose if it differs, or a comment. Shown are actives, neighbours in structure and some others; about 2.8% of the full set was active somewhere. Calls come from the whole dose curve; as a rule, active = well fitted curve in the direction sought with a large enough effect; inconclusive = small, poorly fitted or top-dose-only effect, or another doubt; inactive = no such curve, though single readings can be large; an effect the other way counts as inactive or inconclusive. Potency is the fitted concentration of half-maximal effect.

SMILES	GLP1R inv ag	GLP-1R agonist	BRCA1 expr up	Mito fusion yeast	HEK293 tox
Cc1ccc(-n2c(=O)c3c(cnn3C)n(CC(=O)Nc3ccc(C)cc3C)c2=O)cc1	5%	/	/	/	-7%
N=C(N)N	/	0%	/	/	/
Cc1ccc(C(=O)NC(=S)N(C)C2CCCCC2)cc1Br	/	/	/	-8%	/
OC(Cn1ccnc1)c1ccc(Cl)cc1Cl (configuration not stated)	6%	2%	1%	-3%	6%
CCCN1CCN(c2ncnc3sc(C(=O)Nc4ccc(OC(F)(F)F)cc4)c(C)c23)CC1	10µM*	/	/	/	-5%
COc1ccc(Cn2ccc3nc(C)c(C(=O)NCc4ccc(F)cc4)cc3c2=O)cc1	?	/	/	/	-7%
COc1ccccc1C1CC(c2ccc(Br)cc2)=NN1C(=O)c1cccnc1 (configuration not stated)	?	10%	-82%	16µM*	-35%
Cc1nc2c(sc(=S)n2Cc2ccco2)c(=O)n1CC(=O)Nc1ccccc1	4.5µM*	-2%	0%	-2%	-7%
Cn1cccc1/C=C1\SC(=O)N(c2ccc(O)cc2)C1=O	6%	1%	10µM*	-3%	4%
O=C(CSc1nnnn1-c1cccc2c1CCCC2)N1CCCC1	?	-7%	-22%	-1%	-11%
CCSc1nnc(NC(=O)c2ccc3nc[nH]c3c2)s1	-8%	-5%	3.2µM*	/	2%
CCNC(=O)N1CCN(/[N+]([O-])=N/Oc2ccc([N+](=O)[O-])cc2[N+](=O)[O-])CC1	/	/	-5%	/	/
CCOC(=O)c1ccccc1NC(=O)c1sc2nc3n(c(=O)c2c1C)CCCCC3	11%	/	/	/	10%
CN1C(=O)C(CC(=O)Nc2ccc(F)cc2)N(Cc2cccs2)C1=S (configuration not stated)	?	9%	-23%	5%	-24%
O=C(CSc1nnc(NC(=O)c2ccccc2)s1)NCC1CCCO1 (configuration not stated)	-19%	-3%	77%	0%	2%
CCOC(=O)C1(CCOc2ccccc2)CCN(Cc2ccc(OCC)c(CO)c2)CC1	11µM*	-1%	-8%	/	0%
O=C(N/N=C/c1cccc(NC(=O)c2ccc(Cl)cc2)c1)c1cccc(O)c1	?	8%	-6%	-1%	-23%
Cc1cc(Cl)ccc1NNC(=O)c1c(C)noc1C	1.4µM*	14%	2%	-1%	?
c1ccc(Cn2c(-c3ccco3)nc3nc4ccccc4nc32)cc1	-35%	4%	?	2%	61%
Cc1ccc(-c2cc(C(=O)N3CCOCC3)no2)cc1	3.2µM*	-6%	-54%	3%	5%
CCOC(=O)c1cc(-c2ccccc2)sc1N	10%	5%	?	3%	9%
CC1CCCC(NC(=O)c2ccc3c(c2)OCCO3)C1C (configuration not stated)	?	2%	7.1µM*	5%	-2%
CCOC(=O)C1=C(C)NC(=O)C(C(N)=O)C12CCCCC2 (configuration not stated)	7%	-3%	0%	-3%	-12%
Fc1ccccc1CSc1nnc(-c2ccccc2)o1	0%	6%	4µM*	26%	1%
O=[N+]([O-])c1cccc(-c2noc(COc3ccccc3)n2)c1	7%	11%	32%	-5%	-9%
SMILES	GLP1R inv ag	GLP-1R agonist	BRCA1 expr up	Mito fusion yeast	HEK293 tox
O=C(c1cc2cc3ccc(Cl)cc3nc2o1)N1CCCCCC1	21%	3%	2.2µM*	5%	-7%
Cc1ccc(-c2cc(C(=O)NCc3ccccn3)no2)cc1	0%	-1%	11µM*	4%	-12%
CCSc1nnc(NC(=O)/C=C/c2ccco2)s1	13%	-6%	16%	-1%	5%
CCCC(=O)N(CCN(Cc1ccccc1)C(=O)CCC)Cc1ccccc1	13µM*	1%	-6%	1%	-24%
COc1ccc(/C(C)=N/N2CCCCC2)c(O)c1	7%	-2%	0%	1%	-17%
COc1ccc(C2CC2C(=O)c2ccccn2)cc1 (configuration not stated)	11%	12%	8.9µM*	4%	7%
CCOC(=O)[C@H]1[C@H]2COc3ccccc3[C@@H]2N2C(=O)c3cc(Br)ccc3NC(=O)[C@@]12C	?	-1%	-1%	?	0%
CN1CCN(S(=O)(=O)c2ccc(-c3ccc(S(=O)(=O)N4CCN(C)CC4)cc3)cc2)CC1	/	/	/	-6%	/
Cc1cc2ncc(C(=O)Nc3ccsc3C(=O)O)c(C)n2n1	5%	9%	14%	-4%	-1%
COc1ccc(C(=O)N(c2ccc(C)cc2)S(=O)(=O)c2ccc(C)cc2)cc1	3.2µM*	/	/	/	?
COc1ccccc1N1CCN(Cc2nc(N)nc(Nc3ccc(C)c(Cl)c3)n2)CC1	2.2µM*	-24%	-29%	9%	15%
COC(=O)c1ccc2nc(C3CCCCC3)c(CC(C)(C)C)n2c1	?	-5%	-17%	/	1%
Cc1nc2ccccc2c(=O)n1NC(=O)c1c(O)c2c(n(CC(C)C)c1=O)CCCC2	?	-3%	-56%	20%	-8%
Nc1nc2ccc(C(=O)Nc3ccccc3)cc2s1	2%	7%	44%	7%	-1%
C=CCc1cccc(C=Nc2c[nH]c(=O)[nH]c2=O)c1O	1%	2%	-18%	1%	3%
Oc1ccc(/C=C/c2ccc3cccc(O)c3n2)cc1Br	10µM*	1%	?	-8%	202%
O=C(Nc1ccc(S(=O)(=O)Nc2ncccn2)cc1)C1CC(=O)N(c2ccccc2)C1 (configuration not stated)	12%	-13%	-15%	-2%	9%
COc1ccc(C(=O)C2CCCN(Cc3cccn3-c3ccccn3)C2)c(OC)c1 (configuration not stated)	?	7%	-44%	11%	?
Cc1ccc(-c2nn(-c3ccccc3)cc2C2SCC(=O)N2Cc2ccccc2)o1 (configuration not stated)	11µM*	11%	-33%	?	6%
Nc1nc(SCc2ccccc2)ns1	27%	6%	11µM*	3%	-10%
CCOc1ccccc1C(=O)Nc1cc(Cl)ccc1O	7.1µM*	0%	-63%	?	?
O=C(N/N=C\c1ccc(Oc2ccccc2)cc1)c1csnn1	8%	-5%	13µM*	?	3%
O=C(NC1CCCCCCC1)c1cc(F)c(F)cc1Cl	?	8%	1.8µM*	9%	2%
O=[N+]([O-])c1ccc2nc(-c3ccc(Cl)cc3)n(OCc3ccccc3)c2c1	0%	1%	?	1%	-17%
C[C@@H](CN1CCC(Cc2ccccc2)CC1)[C@@H](O)c1ccc(O)cc1	?	-3%	0%	23µM*!	1%
CCOc1ccccc1CNc1nc2nc3c(c(=O)n2[nH]1)CCC3	3%	-7%	1%	1%	3%

From PubChem
